Several values for one entry are separate records, joined by “and”; a condition that tells them apart may be missing. Equal entries are not always repeated. Records with an inconclusive call do not appear. Activity calls are given as the source filed them. Unless noted, calls follow the shape of the dose curve; as a rule, active = well fitted curve in the direction sought with a large enough effect; inconclusive = small, poorly fitted or top-dose-only effect, or another doubt; inactive = no such curve, though single readings can be large; an effect the other way counts as inactive or inconclusive.
What was measured:
[1] = target: Glutaminase kidney isoform, mitochondrial (Homo sapiens) (UniProt O94925); experiment: qHTS for Inhibitors of Glutaminase (GLS): LOPAC Validation (AID 624146); also: nearly all actives have a fitted effect of over 60% in size; also: potency is read from the fitted curve at half-maximal effect
Sequence of Glutaminase kidney isoform, mitochondrial (Homo sapiens) (O94925 whole entry, looked up, canonical isoform): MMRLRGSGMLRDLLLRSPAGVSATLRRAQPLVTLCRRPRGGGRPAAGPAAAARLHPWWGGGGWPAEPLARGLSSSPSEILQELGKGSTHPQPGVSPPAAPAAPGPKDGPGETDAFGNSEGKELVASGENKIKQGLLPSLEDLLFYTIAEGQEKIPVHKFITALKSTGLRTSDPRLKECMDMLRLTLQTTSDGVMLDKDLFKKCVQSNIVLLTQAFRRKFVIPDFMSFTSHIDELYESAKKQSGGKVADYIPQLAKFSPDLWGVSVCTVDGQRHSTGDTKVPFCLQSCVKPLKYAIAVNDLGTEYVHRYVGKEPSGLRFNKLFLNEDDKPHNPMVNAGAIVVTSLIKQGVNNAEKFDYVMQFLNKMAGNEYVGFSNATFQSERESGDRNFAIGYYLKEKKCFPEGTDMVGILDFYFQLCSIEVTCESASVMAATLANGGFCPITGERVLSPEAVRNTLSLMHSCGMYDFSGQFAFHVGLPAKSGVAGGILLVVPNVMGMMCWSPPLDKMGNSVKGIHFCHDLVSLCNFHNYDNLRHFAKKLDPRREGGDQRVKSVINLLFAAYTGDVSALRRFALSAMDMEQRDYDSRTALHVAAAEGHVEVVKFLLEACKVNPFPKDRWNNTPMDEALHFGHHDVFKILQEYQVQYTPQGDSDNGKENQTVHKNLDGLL
Method in brief: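 hKGA; 45 mM KH2PO4 pH 8.2 + 0.02% Tween-20; cpd via pin tool; 1 mM Gln soln; GluOx/HRP/Amplex Red; RT 30 min; fluor. t0 & final.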

[2] = qHTS of Trypanosoma Brucei Inhibitors: LOPAC Validation (AID 624147); also: 0% is about no effect
Method in brief: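 Glycolytic pyruvate kinase of T. brucei was incubated with substrate, test compound and 130 uM ADP for 45 minutes at room temperature. Luminescent Kinase-Glo Plus signal was measured after 10 minutes.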

[3] = target: Glucagon-like peptide 1 receptor (Homo sapiens) (UniProt P43220); experiment: qHTS of GLP-1 Receptor Agonists: LOPAC Validation (AID 624148);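 also: 0% is about no effect; higher luminescence signal means agonism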
Sequence of Glucagon-like peptide 1 receptor (Homo sapiens) (P43220 whole entry, looked up): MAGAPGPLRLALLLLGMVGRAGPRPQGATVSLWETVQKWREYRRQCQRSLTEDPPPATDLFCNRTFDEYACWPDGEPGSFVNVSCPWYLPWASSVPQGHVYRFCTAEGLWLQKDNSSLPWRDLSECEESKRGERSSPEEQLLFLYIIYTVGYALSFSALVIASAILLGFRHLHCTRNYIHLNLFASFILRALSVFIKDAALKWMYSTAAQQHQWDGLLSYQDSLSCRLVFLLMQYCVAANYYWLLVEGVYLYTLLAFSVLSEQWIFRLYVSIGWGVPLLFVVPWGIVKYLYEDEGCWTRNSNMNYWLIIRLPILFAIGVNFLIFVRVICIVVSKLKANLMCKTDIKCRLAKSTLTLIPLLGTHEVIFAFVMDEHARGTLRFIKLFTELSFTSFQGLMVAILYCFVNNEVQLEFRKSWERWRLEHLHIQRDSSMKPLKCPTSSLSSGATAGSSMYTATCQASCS
Method in brief: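 HEK293 cells stably co-expressing GLP-1R and a cAMP-responsive luciferase reporter, plated 12 hours before compound, then incubated 4-6 hr at 37 deg C. Luminescence read 12 min after detection reagent.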

[4] = qHTS of Nrf2 Activators: LOPAC Validation (AID 624149); also: 0% is about no effect
Method in brief: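 ARE reporter activation measured in AREc32 firefly luciferase cells after 24 hr compound exposure; Steady-Glo luminescence.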

[5] = HTS Assay for Allosteric Antagonists of the Human D2 Dopamine Receptor: Hit Validation in HTRF (AID 624455); also: potency is read from the fitted curve at half-maximal effect;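 also: stable D1 dopamine receptor cell line scored for blocking the D1 response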
Method in brief: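 Signal from an HTRF read-out in D1-expressing stable cells gave hit activity as inhibition of the D1 response.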

[6] = target: Luciferin 4-monooxygenase (Photinus pyralis) (UniProt P08659); experiment: Biochemical firefly luciferase enzyme assay for NPC (AID 624030);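 also: purified P. pyralis luciferase at 10 nM with luciferin and ATP substrate; series mostly up to about 59 µM; 0% = DMSO and -100% = full luciferase inhibition by PTC124 control; nearly all actives have a fitted effect of over 70% in size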
Sequence of Luciferin 4-monooxygenase (Photinus pyralis) (P08659 whole entry, looked up): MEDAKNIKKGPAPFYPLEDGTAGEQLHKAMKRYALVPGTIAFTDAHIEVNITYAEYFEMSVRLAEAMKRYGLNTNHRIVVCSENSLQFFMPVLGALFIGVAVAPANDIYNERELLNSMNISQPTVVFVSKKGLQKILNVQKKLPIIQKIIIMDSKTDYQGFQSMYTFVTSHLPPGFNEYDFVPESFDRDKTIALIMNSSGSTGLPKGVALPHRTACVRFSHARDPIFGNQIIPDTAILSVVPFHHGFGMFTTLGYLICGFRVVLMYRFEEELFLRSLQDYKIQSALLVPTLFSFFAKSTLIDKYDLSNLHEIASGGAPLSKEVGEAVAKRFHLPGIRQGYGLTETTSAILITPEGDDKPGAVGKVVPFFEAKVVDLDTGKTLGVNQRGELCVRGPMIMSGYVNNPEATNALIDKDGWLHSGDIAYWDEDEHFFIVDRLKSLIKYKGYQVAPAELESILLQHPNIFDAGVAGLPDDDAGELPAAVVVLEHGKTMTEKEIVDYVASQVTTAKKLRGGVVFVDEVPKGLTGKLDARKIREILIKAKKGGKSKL
Method in brief: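 Purified P. pyralis luciferase at 10 nM in 50 mM Tris Acetate (final), luminescence read within 5 minutes of enzyme addition to compounds. Activity normalised to PTC124 versus DMSO; concentration-response curves classed by r2, magnitude and activity.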

[7] = S16 Schwann cell PMP22 intronic element firefly luciferase assay (AID 624032); also: nearly all actives have a fitted effect of over 30% in size; also: potency is read from the fitted curve at half-maximal effect
Method in brief: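 Rat S16 Schwann cells stably carrying firefly luciferase driven by a PMP22 intronic element, in 10% FBS, treated 24 h at 37 C. ONE-Glo luminescence normalized to PTC124 control and DMSO (0%); curves classed by r2, magnitude and activity.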

[8] = qHTS assay for small molecule disruptors of the mitochondrial membrane potential - 1 hr assay (AID 651754; calls by dose curve; also: nearly all actives have a fitted effect of over 35% in size; also: potency is read from the fitted curve at half-maximal effect)
Method in brief: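 Steps: seed HepG2 cells and let attach overnight; pin-transfer compound or vehicle; incubate 1 hr at 37C; add Mito-MPS dye for 30 min; read two-channel fluorescence for monomer and aggregate forms.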

[9] = qHTS assay for small molecule disruptors of the mitochondrial membrane potential - 5 hr assay (AID 651755; calls by dose curve; also: nearly all actives have a fitted effect of over 40% in size; also: potency is read from the fitted curve at half-maximal effect)
Method in brief: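 HepG2 cells (2,000/well), attached overnight, exposed to compound 5 hr at 37C, then Mito-MPS dye 30 min. Fluorescence read for monomers (490/535 nm) and aggregates (540/590 nm).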

[10] = target: Tumor necrosis factor (Homo sapiens) (UniProt P01375); experiment: qHTS assay to identify small molecules that stimulate Tumor Necrosis Factor-alpha (TNF-alpha) secretion (AID 651757; active = well fitted curve in the direction sought with a large enough effect in the signal ratio; the % refers to the signal ratio; also: 0% is about no effect)
Sequence of Tumor necrosis factor (Homo sapiens) (P01375 whole entry, looked up): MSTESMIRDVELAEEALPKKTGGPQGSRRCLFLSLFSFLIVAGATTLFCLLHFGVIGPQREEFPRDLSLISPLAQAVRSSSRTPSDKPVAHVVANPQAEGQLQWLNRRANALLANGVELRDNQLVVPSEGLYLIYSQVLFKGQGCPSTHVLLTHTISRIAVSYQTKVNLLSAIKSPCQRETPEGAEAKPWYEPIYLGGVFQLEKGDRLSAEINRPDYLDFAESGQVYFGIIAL
Method in brief: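 Secreted TNF-alpha from compound-treated THP-1 cells (17 hrs, 37 C) was quantified with a homogeneous time-resolved fluorescence antibody assay.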

[11] = qHTS assay for environmental chemicals that activate the Aryl hydrocarbon Receptor (AhR) signaling pathway (AID 651777); details: 1A2-DRE human hepatoma cells, luciferase, 24 h; activation: stronger effect = higher value; also: % of control where 0% means no effect; nearly all actives have a fitted effect of over 15% in size
Method in brief: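 Concentration–response screening used 1,200 1A2-DRE cells per well, 24 hr compound exposure (37 C, 5% CO2), and One-Glo luminescence as the AhR-driven CYP1A2 reporter signal.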

[12] = target: Peroxisome proliferator-activated receptor alpha (Homo sapiens) (UniProt Q07869); experiment: qHTS assay for small molecule agonists of the peroxisome proliferator-activated receptor alpha (PPARalpha) signaling pathway (AID 651778); details: PathHunter PPARalpha complementation, chemiluminescence, 6 h; stronger effect = higher value; also: % of control where 0% means no effect
Sequence of Peroxisome proliferator-activated receptor alpha (Homo sapiens) (Q07869 whole entry, looked up, the tested form may be a part): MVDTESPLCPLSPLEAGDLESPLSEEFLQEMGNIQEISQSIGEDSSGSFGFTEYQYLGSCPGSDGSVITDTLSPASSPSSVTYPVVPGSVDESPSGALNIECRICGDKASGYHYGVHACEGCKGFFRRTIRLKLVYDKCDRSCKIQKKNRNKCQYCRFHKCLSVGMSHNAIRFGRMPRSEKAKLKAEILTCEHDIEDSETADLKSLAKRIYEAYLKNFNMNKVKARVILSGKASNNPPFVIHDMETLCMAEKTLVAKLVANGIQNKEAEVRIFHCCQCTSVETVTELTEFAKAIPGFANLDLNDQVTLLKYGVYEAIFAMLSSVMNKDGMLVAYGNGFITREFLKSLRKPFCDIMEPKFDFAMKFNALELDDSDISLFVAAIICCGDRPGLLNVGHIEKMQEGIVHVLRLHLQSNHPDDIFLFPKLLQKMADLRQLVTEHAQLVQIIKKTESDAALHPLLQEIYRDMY
Method in brief: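 Enzyme-fragment complementation assay in which ligand-bound PPARalpha translocates and forms an active enzyme that generates chemiluminescence. Cells were plated overnight, exposed to compound for 6 hr at 37 C, and then given detection reagent for 60 min at room temperature.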

[13] = target: Nuclear receptor ROR-gamma (Homo sapiens) (UniProt P51449); experiment: qHTS assay for small molecule antagonists of the retinoid-related orphan receptor gamma (ROR-gamma) signaling pathway (AID 651802); also: nearly all actives have a fitted effect of over 60% in size; also: potency is read from the fitted curve at half-maximal effect
Sequence of Nuclear receptor ROR-gamma (Homo sapiens) (P51449 whole entry, looked up): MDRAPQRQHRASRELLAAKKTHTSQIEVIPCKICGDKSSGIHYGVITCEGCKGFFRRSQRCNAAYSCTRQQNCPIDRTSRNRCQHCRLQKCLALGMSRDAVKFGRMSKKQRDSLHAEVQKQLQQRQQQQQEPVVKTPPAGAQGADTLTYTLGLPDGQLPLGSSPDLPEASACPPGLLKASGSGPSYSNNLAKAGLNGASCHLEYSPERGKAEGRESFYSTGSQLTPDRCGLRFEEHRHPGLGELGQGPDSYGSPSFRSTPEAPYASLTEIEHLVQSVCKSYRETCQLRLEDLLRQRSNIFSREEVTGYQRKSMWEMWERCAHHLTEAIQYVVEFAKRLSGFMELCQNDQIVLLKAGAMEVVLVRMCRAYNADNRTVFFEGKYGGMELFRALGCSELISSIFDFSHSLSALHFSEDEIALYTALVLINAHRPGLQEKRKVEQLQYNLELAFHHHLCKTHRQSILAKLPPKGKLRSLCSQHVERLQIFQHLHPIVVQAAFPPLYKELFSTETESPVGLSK
Method in brief: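 Antagonism is scored as a fall in luminescence from a RORE-luciferase reporter in CHO cells expressing ROR under a TET-inducible promoter, measured 16hr after doxycycline induction in the presence of compound.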

[14] = S16 Schwann cell PMP22 intronic element beta-lactamase assay (AID 624044; calls by dose curve; also: nearly all actives have a fitted effect of over 15% in size; also: potency is read from the fitted curve at half-maximal effect)
Method in brief: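 Rat S16 Schwann cells with beta-Lac driven by a PMP22 intronic element, compound-treated 24 h at 37 °C. LiveBLAzer FRET B/G read: 460 nm normalized to potassium clavulanate vs DMSO; 535 nm FRET as viability; concentration-effect curves classified.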

[15] = target: Arylsulfatase A (Homo sapiens) (UniProt P15289); experiment: qHTS screen for enhancers of Arylsulfatase A (ASA1): LOPAC Validation Assay (AID 720538)
Sequence of Arylsulfatase A (Homo sapiens) (P15289 whole entry, looked up): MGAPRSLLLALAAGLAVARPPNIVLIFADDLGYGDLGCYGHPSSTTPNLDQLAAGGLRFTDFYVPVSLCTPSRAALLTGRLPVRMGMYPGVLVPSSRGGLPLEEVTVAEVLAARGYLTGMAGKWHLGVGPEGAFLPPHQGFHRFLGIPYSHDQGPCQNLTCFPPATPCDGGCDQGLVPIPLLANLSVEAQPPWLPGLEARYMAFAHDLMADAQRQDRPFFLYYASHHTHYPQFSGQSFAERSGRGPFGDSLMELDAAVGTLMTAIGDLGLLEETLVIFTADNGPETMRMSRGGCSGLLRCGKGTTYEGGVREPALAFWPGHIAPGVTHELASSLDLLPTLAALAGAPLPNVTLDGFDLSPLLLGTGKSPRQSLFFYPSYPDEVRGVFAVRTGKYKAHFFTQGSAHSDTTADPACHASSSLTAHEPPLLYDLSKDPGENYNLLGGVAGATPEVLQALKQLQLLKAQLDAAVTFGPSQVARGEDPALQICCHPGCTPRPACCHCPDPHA
Method in brief: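 Cell-based enhancement test: residual ASA activity in SV40-transformed I179S patient fibroblasts is measured by pNCS turnover (0.5mM final, 14h, room temperature) following 48h compound incubation; higher fluorescence indicates activation.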

[16] = qHTS assay for small molecule activators of the p53 signaling pathway (AID 651743; active = well fitted activation curve with a large enough effect in the signal ratio, not every such curve was filed as active; the % refers to the signal ratio; also: series mostly up to about 92 µM; % of control where 0% means no effect); details: HCT-116 p53RE-bla, beta-lactamase FRET ratio, 16 h; activation: stronger effect = higher value
Method in brief: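 HCT-116 p53RE-bla, 4,000 cells/well; 5 h settle; cpd/DMSO 16 h, 37 C; LiveBLAzer B/G 2 h RT; fluorescence intensity.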

[17] = qHTS assay for small molecule activators of the nuclear factor-kappa B (NF-kB) signaling pathway (AID 651749; active = well fitted activation curve with a large enough effect in the signal ratio; the % refers to the signal ratio; also: series mostly up to about 77 µM; % of control where 0% means no effect); details: NF-kB-bla ME-180 cells, beta-lactamase FRET ratio, 16 h; stronger effect = higher value
Method in brief: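 Incubation lasted 16 hr at 37C in 5% CO2 after 23 nL compound addition to ME-180 NF-kB-bla cells. Activation appears as beta-lactamase-mediated FRET loss.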

[18] = S16 Schwann cell viability assay (CellTiter-Glo assay) (AID 624031); also: nearly all actives have a fitted effect of over 70% in size; also: potency is read from the fitted curve at half-maximal effect
Method in brief: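 Following overnight culture in 10% FBS DMEM, parental S16 rat Schwann cells are dosed for 24 h at 37 °C. Viability is read as CellTiter-Glo luminescence and expressed as % activity relative to DMSO (0%) and no-cell wells.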

[19] = qHTS assay for small molecule agonists of the antioxidant response element (ARE) signaling pathway (AID 651741; active = well fitted activation curve with a large enough effect in the signal ratio; the % refers to the signal ratio; also: potency is read from the fitted curve at half-maximal effect)
Method in brief: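 HepG2 ARE-bla cells plated at 2,000 cells/well and incubated 5 h at 37 C/5% CO2 received 23 nL compound in DMSO. After 16 h at 37 C, LiveBLAzer B/G FRET substrate was applied for 2 h at room temperature and fluorescence read.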

CCCCCCC(C)(C)c1ccc([C@@H]2C[C@H](O)CC[C@H]2CCCO)c(O)c1
inactive: Potency [1] | Potency [2] | outcome [3] | Potency [4] | Potency [5]

C[C@H]1CC[C@@H]2[C@@H](C)[C@H]3[C@H](C[C@H]4[C@@H]5CC=C6CC(O[C@@H]7O[C@H](CO)[C@H](O)[C@H](O[C@@H]8O[C@H](CO)[C@@H](O)[C@H](O)[C@H]8O)[C@H]7O[C@H]7O[C@@H](C)[C@H](O)[C@@H](O)[C@H]7O)CC[C@]6(C)[C@H]5CC[C@]34C)N2C1 (stereo not given in full)
inactive: Potency [6] | outcome [10] | activation [11] -8.71% | max response [12] -0.952%
active: Potency [7] 28.7 µM | Potency [8] 33.5 µM | Potency [9] 33.5 µM | Potency [13] 13.3 µM

CC1OC1P(=O)(O)O (stereo not given)
inactive: Potency [14] | Potency [1] | Potency [15]

F/C(COc1ccc2c(c1)[nH]c1ccccc12)=C1/CN2CCC1CC2
inactive: Potency [7] | Potency [14]

CC(C)[C@@]1(NC(=O)[C@@H]2C[C@@H]3c4cccc5[nH]cc(c45)C[C@H]3N(C)C2)O[C@@]2(O)[C@@H]3CCCN3C(=O)[C@H](Cc3ccccc3)N2C1=O
active: Potency [5] 0.0517 µM
inactive: Potency [6] | Potency [2] | outcome [3] | Potency [4] | Potency [15]

CCNC(=O)[C@H]1O[C@@H](n2cnc3c(N)ncnc32)[C@H](O)[C@@H]1O
inactive: Potency [1] | Potency [2] | outcome [3] | Potency [4] | Potency [5]

O=C1C2CC=CCC2C(=O)N1SC(Cl)(Cl)Cl (stereo not given)
inactive: activation [16] -1.26% and 18.6% | activation [17] -2.11% | outcome [10] | activation [11] -4.61% and -3.77% and 2.69% | max response [12] -6.31% and -2.76% and -2.09%
active: Potency [7] 12.8 µM | Potency [14] 22.4 µM | Potency [8] 26.6 µM and 33.5 µM | Potency [9] 23.7 µM and 33.5 µM

NNC(N)=O
inactive: Potency [1] | Potency [2] | outcome [3] | Potency [4] | Potency [5] | activation [17] -0.594% | Potency [8] | Potency [9] | outcome [10] | activation [11] 0.598% | max response [12] -2.31% | Potency [13] | Potency [15]

C[CH2][Hg][S]c1ccccc1C(=O)O
inactive: activation [11] -11.2% | max response [12] -9.74%
active: Potency [18] 1.28 µM | Potency [7] 0.721 µM

NCC(O)c1cc(O)c(O)cc1F (stereo not given)
active: Potency [5] 0.326 µM
inactive: Potency [1] | Potency [2] | outcome [3] | Potency [4]

NC(=O)COc1c(F)cc(SCCNS(=O)(=O)c2ccccc2)cc1F
inactive: Potency [1] | Potency [2] | outcome [3] | Potency [4] | Potency [5] | Potency [15]

CCn1cnc2c(Nc3cccc(Cl)c3)nc(N[C@@H]3CCCC[C@@H]3N)nc21
inactive: Potency [1] | Potency [2] | outcome [3] | Potency [4] | Potency [5] | Potency [15]

COc1ccc2c(c1)c(CCN1CCOCC1)c(C)n2C(=O)c1cccc(Cl)c1Cl
inactive: Potency [1] | Potency [2] | outcome [3] | Potency [4] | Potency [5]

C[C@@H]1O[C@@H](O[C@H]2C[C@@H](O)[C@]3(CO)[C@@H]4C(CC[C@]3(O)C2)[C@@]2(O)CC[C@H]([C@@H]3COC(=O)C3)[C@@]2(C)C[C@H]4O)[C@H](O)[C@H](O)[C@H]1O (stereo not given in full)
inactive: Potency [1] | Potency [2] | outcome [3] | Potency [4]

c1ccc2sc(SNC3CCCCC3)nc2c1
inactive: Potency [18] | Potency [7] | Potency [14]

O=[N+]([O-])C(Br)(CO)CO
active: Potency [18] 28.7 µM | Potency [19] 54.5 µM
inactive: activation [17] -3.37% | activation [11] 5.58% | max response [12] 0.217%

COc1cc(CC(C)N)c(OC)cc1I (stereo not given)
inactive: Potency [1] | Potency [2] | outcome [3] | Potency [4] | Potency [5] | Potency [15]

N[C@@H](Cn1oc(=O)[nH]c1=O)C(=O)O
inactive: Potency [1] | Potency [2] | outcome [3] | Potency [4] | Potency [5]

N#CCCN
inactive: Potency [1] | Potency [2] | outcome [3] | Potency [4] | Potency [5]

CC(=O)OCC1=C(C(=O)O)N2C(=O)[C@@H](NC(=O)CCC[C@@H](N)C(=O)O)[C@H]2SC1
inactive: Potency [1] | Potency [2] | outcome [3] | Potency [4] | Potency [5] | Potency [15]

N[C@@H](CCl)C(=O)O
inactive: Potency [1] | Potency [2] | outcome [3] | Potency [4] | Potency [5] | Potency [15]

COC(=O)N1CCN(C(=O)Cc2ccc(Cl)c(Cl)c2)C(CN2CCCC2)C1 (stereo not given)
inactive: Potency [1] | Potency [2] | outcome [3] | Potency [4] | Potency [5] | Potency [15]

CCCn1c(C)c(C(=O)c2ccc3ccccc3c2)c2ccccc21
inactive: Potency [1] | Potency [2] | outcome [3] | Potency [4] | Potency [5] | Potency [15]

C[C@H](N)Cc1cccc(C(F)(F)F)c1
inactive: Potency [1] | Potency [2] | outcome [3] | Potency [4] | Potency [5] | Potency [15]

C=CCN1CC[C@]23c4c5ccc(O)c4O[C@H]2/C(=N/NC(=O)c2ccccc2)CC[C@@]3(O)[C@H]1C5
active: Potency [1] 14.1 µM
inactive: Potency [2] | outcome [3] | Potency [4] | Potency [5] | Potency [15]

N[C@@H](Cn1ccc(=O)[nH]c1=O)C(=O)O
inactive: Potency [1] | Potency [2] | outcome [3] | Potency [4] | Potency [5] | Potency [15]

NCCc1ccc(S(=O)(=O)F)cc1
inactive: Potency [1] | Potency [2] | outcome [3] | Potency [4] | Potency [5] | Potency [15]

NCCCP(=O)(O)O
inactive: Potency [1] | Potency [2] | outcome [3] | Potency [4] | Potency [5] | Potency [15]

COc1ccc2c(c1)C13CCCCC1C(C2)N(C)CC3 (stereo not given)
inactive: Potency [1] | Potency [2] | outcome [3] | Potency [4] | Potency [5] | Potency [15]
